Several values for one entry are separate records, joined by “and”; a condition that tells them apart may be missing. Identical values can stand only once.
Assays:
Assay type in all cases: functional
Plasmodium falciparum [1] = test: GSK_TCMDC: Inhibition of Plasmodium falciparum 3D7 in whole red blood cells, using parasite LDH activity as an index of growth. Test compounds present at 2uM
Plasmodium falciparum [2] = test: GSK_TCMDC: Inhibition of Plasmodium falciparum Dd2 in whole red blood cells, using parasite LDH activity as an index of growth. Test compounds present at 2uM
HepG2 = test: GSK_TCMDC: Percent inhibition of human HepG2 cell line. Test compounds present at 10uM.

Structure (SMILES)	Inhibition (Plasmodium falciparum [1])	Inhibition (Plasmodium falciparum [2])	Inhibition (HepG2)
COc1cccc(-c2cnc(-c3ccncc3)nc2C2CCN(Cc3ccc(NC(C)=O)cc3)CC2)c1	89%	0%	17%
Cc1cccc(-c2cccc3c(NC(=O)N4CCc5cc6nccc(N7CCN8CCC[C@H]8C7)c6cc54)cccc23)n1.Cl	94%	68%	14%
CCCCCCCN(Cc1ccc(OC(C)(C)C(=O)OCC)cc1)C(=O)Nc1ccccc1OC(F)(F)F	95%	68%	0%
CCN(CC)CCCNCc1ccc(-c2ccc(C(F)(F)F)cc2)cc1	95%	35%	53%
C[C@@H](Oc1cc(-n2cnc3ccc(NC(=O)CCN4CCCCC4)cc32)sc1C(N)=O)c1ccccc1Cl	100%	60%	36%
CSc1ccc(CN2CCC(CNC(=O)c3cc(-c4ccccc4F)cs3)C2)cc1.O=C(O)C(F)(F)F (stereo not given)	90%	13%	32%
Cc1nn(CC(O)Cn2c3ccc(Br)cc3c3cc(Br)ccc32)c(C)c1Br (stereo not given)	98%	81%	4%
Cc1[nH]c(C)c(Cc2ccc(Oc3ccc(OC(F)(F)F)cc3)cc2)c(=O)c1Br	96%	87%	29%
CCSc1ccccc1COc1c(C)nc(N)nc1N.Cl	93%	4%	54%
O=C(Nc1nc2cc(S(=O)(=O)NCc3ccc(Cl)c(Cl)c3)ccc2n1CCCN1CCCC1)c1ccc(Cl)cc1.O=C(O)C(F)(F)F	89%	16%	57%
CCCCCCOc1ccc(C(=O)NCCCC2CCN(CCCCCNC(=O)C=Cc3ccc(Cl)c(Cl)c3)CC2)cc1	94%	25%	22%
CCCn1c(Sc2ccc(C#N)c([N+](=O)[O-])c2)nnc1-c1ccc(OC)cc1	94%	95%	0%
CC(C)C[C@@H](C(=O)Nc1ccc(Cc2ccc(NC(=O)[C@H](CC(C)C)N(C)C(=O)OC(C)(C)C)cc2)cc1)N(C)C(=O)OC(C)(C)C	92%	57%	17%
Cc1[nH]c(C)c(-c2ccc(OCc3ccc(OC(F)(F)F)cc3)nc2)c(=O)c1Br	98%	97%	10%
O=C(NCCCCN1CCC(c2ccc3c(c2O)CCCC3)CC1)c1ccc(-c2ccc(Cl)cc2)cc1	98%	72%	97%
CN1CCC(N(Cc2ccc(N3CCN(Cc4c[nH]c5ccc(Cl)cc45)CC3)nc2)C2CC2)CC1	100%	76%	96%
CCOc1cc(C(=O)NCCCN2CCCCC2C)ccc1-c1nc2cc(Cl)ccc2[nH]1 (stereo not given)	89%	0%	2%
O=C(Nc1ccc(N2CCCN(Cc3cccc(F)c3)CC2)cc1)c1ccc(F)cc1.O=C(O)C(F)(F)F	96%	95%	0%
Cc1cc(=O)c(-c2ccc(Oc3cccc(C(F)(F)F)c3)cc2)c(C)[nH]1	97% and 96%	97% and 95%	8% and 14%
CN(CCCNCc1cccc2ccccc12)CCCNCc1cccc2ccccc12.Cl	100%	94%	93%
CN1CCCN(c2ccnc3cc4c(cc23)N(C(=O)c2ccc(Cl)cc2)CC4)CC1.Cl	100%	0%	0%
CC[C@@H]([C@@H](CC(C)C)C(=O)N[C@@H](CCCCNC(=O)OCc1ccccc1)C(=O)Nc1ccccn1)N(O)C=O	98%	99%	0%
Cc1cc(=O)c2cc(-c3ccc(OC(F)(F)F)cc3)ccc2[nH]1	96%	95%	0%
CCCCCCCN1CC[C@@H](CCC(O)c2ccnc3ccc(OC)cc23)[C@@H](CC)C1 (stereo not given in full)	97%	93%	34%
COc1cc(NC(=O)c2sc(-c3ccc(Cl)cc3)cc2NC(=O)c2cccnc2)ccc1OCCN1CCCC1	94%	77%	38%
COc1ccc(CNC2Cc3ccccc3C2)cc1-c1ccc(S(=O)(=O)NCCN2CCCC2)cc1.O=C(O)C(F)(F)F	100%	61%	40%
CN1CCCC1CCNCc1cccc(-c2cnc(N(C)C3CCCCC3)nc2)c1 (stereo not given)	99%	95%	98%
CCc1ccc(CN2CCC(CNC(=O)c3cc(-c4ccccc4Cl)cs3)C2)cc1.O=C(O)C(F)(F)F (stereo not given)	98%	0%	14%
CCC(CC)(Cc1ccccc1)NC(=O)[C@H](Cc1ccc(OC)c(OC)c1)Nc1ccc(C#N)c2ccccc12.O=C(O)C(F)(F)F	90%	69%	16%
CC(C)C[C@@H](/C=N/N1CC(=O)NC1=O)NC(=O)[C@H](CC(C)C)NC(=O)c1ccc(OCCN2CCOCC2)cc1	94%	79%	11%

— ChEMBL document CHEMBL1157539, “Thousands of chemical starting points for antimalarial lead identification” (Nature, 2010)
